From PMC6753376

Assays:
[1] = target: 26S proteasome subunit RPT4 (UniProt P53549); test: cross-link between two proteins; affinity purification or IP with mass spectrometry; cross-linking mass spectrometry
[2] = target: 26S proteasome regulatory subunit 6B homolog (UniProt P33298); test: cross-link between two proteins; cross-linking mass spectrometry
[3] = target: 26S proteasome regulatory subunit 8 homolog (UniProt Q01939); test: as above
[4] = target: 26S proteasome regulatory subunit RPN6 (UniProt Q12377); test: as above
[5] = target: Proteasome subunit alpha type-6 (UniProt P40302); test: as above
[6] = target: Proteasome subunit beta type-5 (UniProt P30656); test: as above
[7] = target: Proteasome subunit beta type-7 (UniProt P30657); test: as above
[8] = target: 26S proteasome regulatory subunit RPN1 (UniProt P38764); test: as above
[9] = target: 26S proteasome regulatory subunit RPN7 (UniProt Q06103); test: as above
[10] = target: 26S proteasome regulatory subunit RPN8 (UniProt Q08723); test: as above
[11] = target: 26S proteasome subunit RPT4 (UniProt P53549); test: as above
[12] = target: Proteasome subunit alpha type-4 (UniProt P40303); test: as above
[13] = target: Ubiquitin carboxyl-terminal hydrolase 6 (UniProt P43593); test: as above
[14] = target: 26S proteasome regulatory subunit RPN9 (UniProt Q04062); test: as above
[15] = target: 26S proteasome regulatory subunit 4 homolog (UniProt P40327); test: as above
[16] = target: 26S proteasome regulatory subunit 7 homolog (UniProt P33299); test: as above
[17] = target: Probable 26S proteasome regulatory subunit p28 (UniProt P50086); test: as above
[18] = target: Ubiquitin C-terminal hydrolase RPN11 (UniProt P43588); test: as above
[19] = target: 26S proteasome regulatory subunit RPN5 (UniProt Q12250); test: as above
[20] = target: Proteasome subunit beta type-1 (UniProt P38624); test: as above
[21] = target: Proteasome subunit alpha type-1 (UniProt P21243); test: as above

Measured: listed as a hit

Heat shock protein SSA1, P10591
yes: [1]

Proteasome subunit alpha type-2, P23639
yes: [2] | [3] | [4]

Proteasome subunit beta type-6, P23724
yes: [5] | [6] | [7]

26S proteasome regulatory subunit 7 homolog, P33299
yes: [3] | [8] | [9] | [10] | [11] | [12] | [13]

26S proteasome regulatory subunit RPN12, P32496
yes: [14]

Proteasome subunit alpha type-4, P40303
yes: [15] | [3]

26S proteasome regulatory subunit 6B homolog, P33298
yes: [15] | [16] | [8] | [4] | [10] | [17] | [18]

Ubiquitin C-terminal hydrolase RPN11, P43588
yes: [14]

Proteasome subunit alpha type-1, P21243
yes: [2] | [19] | [11] | [20] | [7]

26S proteasome regulatory subunit RPN1, P38764
yes: [15] | [3] | [9] | [10] | [11] | [18] | [13]

26S proteasome regulatory subunit RPN10, P38886
yes: [18]

Probable 26S proteasome regulatory subunit p28, P50086
yes: [3] | [4]

Proteasome subunit alpha type-3, P23638
yes: [15] | [3] | [4] | [9] | [12]

26S proteasome regulatory subunit 8 homolog, Q01939
yes: [4] | [9] | [10]

Proteasome subunit alpha type-5, P32379
yes: [16]

26S proteasome regulatory subunit RPN2, P32565
yes: [2] | [16] | [8] | [4] | [10] | [18]

Proteasome subunit beta type-4, P22141
yes: [6]

26S proteasome regulatory subunit 4 homolog, P40327
yes: [11] | [13]

Probable proteasome subunit alpha type-7, P21242
yes: [19] | [11] | [21]

26S proteasome subunit RPT4, P53549
yes: [3] | [19] | [10] | [14]

26S proteasome regulatory subunit 6A, P33297
yes: [2] | [3] | [19] | [10]
